# Activity calls are given as the source filed them.
# Key:
# [1] = system: Plasmodium falciparum Sir2 (PF13_0152, Sir2A); assay: pfSir2 binders on small-molecule microarrays, primary screen, biochemical, small-molecule microarray, 635 nm fluorescence (AID 1098); details: small-molecule microarray binding, fluorescence 635 nm; higher = more signal;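 also: score merges spot fluorescence intensity with its signal-to-noise ratio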
# [2] = small-molecule microarray binders of probe aDKK1, primary screen, biochemical, biotinylated probe, 635/667 nm fluorescence (AID 1099); details: higher = more signal;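 also: score merges 667nm spot fluorescence with signal to noise across triplicate slides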
# [3] = small-molecule microarray binders of probe aCHRDL2, primary screen, biochemical, biotinylated probe, 635/667 nm fluorescence (AID 1100); details: higher = more signal
# [4] = splicing luciferase reporter signal modulators, primary screen, spliceosome inhibition project, cell-based, HEK293, splice +/- reporter (AID 1101); details: luminescence, 24 h, higher = more signal, called active from +8 up or from −8 down;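 also: HEK293 cells carrying a splicing-competent luciferase reporter gene; test concentration not given here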
# [5] = molecular target: Fibroblast growth factor 10 (Homo sapiens) (UniProt O15520); assay: FGF10 binders on small-molecule microarrays, primary screen, biochemical, small-molecule microarray, 635 nm fluorescence (AID 1102); details: FGF10 binding, fluorescence 635 nm, higher = more signal
# Chain of Fibroblast growth factor 10 (Homo sapiens) (O15520 whole entry, looked up): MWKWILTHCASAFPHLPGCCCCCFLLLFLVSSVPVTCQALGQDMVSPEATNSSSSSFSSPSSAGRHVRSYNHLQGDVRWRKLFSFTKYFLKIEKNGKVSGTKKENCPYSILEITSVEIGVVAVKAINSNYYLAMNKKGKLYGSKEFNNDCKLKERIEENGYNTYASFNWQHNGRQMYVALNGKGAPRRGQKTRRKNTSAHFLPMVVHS
# [6] = system: glycogen synthase kinase-3 (GSK3A per assay name; protocol says GSK3B); assay: GSK3 binders on small-molecule microarrays, primary screen, biochemical, small-molecule microarray, 635 nm fluorescence, GSK3A (AID 1103); details: small-molecule microarray binding, fluorescence 635 nm; higher = more signal; also: the record names both GSK3A and GSK3B
# [7] = molecular target: Epidermal growth factor receptor (Homo sapiens) (UniProt P00533); assay: EGFR binders on small-molecule microarrays, primary screen, biochemical, small-molecule microarray, 635 nm fluorescence (AID 1104); details: EGFR binding, higher = more signal;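 also: score merges 667 nm emission intensity with spot signal to noise over triplicate slides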
# Chain of Epidermal growth factor receptor (Homo sapiens) (P00533 whole entry, looked up): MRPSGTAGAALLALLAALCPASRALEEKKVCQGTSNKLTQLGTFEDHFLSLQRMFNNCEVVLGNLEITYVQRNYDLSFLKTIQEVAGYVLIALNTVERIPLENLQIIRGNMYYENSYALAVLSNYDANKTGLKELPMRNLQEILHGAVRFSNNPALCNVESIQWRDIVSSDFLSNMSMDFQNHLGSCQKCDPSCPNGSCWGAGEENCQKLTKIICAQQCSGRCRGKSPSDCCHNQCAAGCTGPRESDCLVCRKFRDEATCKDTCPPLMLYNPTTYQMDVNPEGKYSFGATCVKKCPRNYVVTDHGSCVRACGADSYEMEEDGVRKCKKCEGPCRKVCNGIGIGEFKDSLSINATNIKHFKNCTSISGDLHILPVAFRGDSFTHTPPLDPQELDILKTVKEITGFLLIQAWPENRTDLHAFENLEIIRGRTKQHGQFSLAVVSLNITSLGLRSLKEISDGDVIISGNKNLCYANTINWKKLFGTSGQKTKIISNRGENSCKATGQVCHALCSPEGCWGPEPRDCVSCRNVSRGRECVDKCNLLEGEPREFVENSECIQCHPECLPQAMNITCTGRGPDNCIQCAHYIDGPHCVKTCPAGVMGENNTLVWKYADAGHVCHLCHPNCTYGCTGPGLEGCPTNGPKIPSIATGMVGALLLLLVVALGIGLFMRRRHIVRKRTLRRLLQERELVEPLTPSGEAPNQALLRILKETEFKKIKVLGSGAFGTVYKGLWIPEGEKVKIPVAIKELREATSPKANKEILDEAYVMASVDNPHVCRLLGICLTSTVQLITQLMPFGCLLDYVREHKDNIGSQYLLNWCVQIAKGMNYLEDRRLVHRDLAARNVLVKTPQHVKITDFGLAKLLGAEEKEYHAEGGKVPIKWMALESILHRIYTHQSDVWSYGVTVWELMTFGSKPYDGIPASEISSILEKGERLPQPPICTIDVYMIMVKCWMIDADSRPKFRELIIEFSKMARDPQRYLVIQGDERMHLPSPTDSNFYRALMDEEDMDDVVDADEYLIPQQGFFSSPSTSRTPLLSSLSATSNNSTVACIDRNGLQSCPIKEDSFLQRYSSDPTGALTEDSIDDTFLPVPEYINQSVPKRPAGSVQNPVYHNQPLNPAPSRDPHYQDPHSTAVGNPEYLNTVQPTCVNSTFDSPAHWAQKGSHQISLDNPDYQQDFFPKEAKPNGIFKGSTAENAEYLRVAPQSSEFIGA
# [8] = molecular target: Follistatin-related protein 3 (Homo sapiens) (UniProt O95633); assay: FSTL3 binders on small-molecule microarrays, primary screen, biochemical, small-molecule microarray, 635 nm fluorescence (AID 1105); details: FSTL3 binding, higher = more signal;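 also: score merges emission near 667 nm and signal to noise per printed spot across three slides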
# Chain of Follistatin-related protein 3 (Homo sapiens) (O95633 whole entry, looked up): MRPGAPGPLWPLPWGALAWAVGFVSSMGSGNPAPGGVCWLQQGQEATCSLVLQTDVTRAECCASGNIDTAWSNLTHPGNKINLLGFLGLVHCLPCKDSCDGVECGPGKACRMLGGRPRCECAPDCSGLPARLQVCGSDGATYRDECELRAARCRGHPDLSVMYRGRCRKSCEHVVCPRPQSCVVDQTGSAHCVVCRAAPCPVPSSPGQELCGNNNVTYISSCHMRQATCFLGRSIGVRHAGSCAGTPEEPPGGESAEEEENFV
# [9] = molecular target: Dickkopf-related protein 1 (Homo sapiens) (UniProt O94907); assay: DKK1 binders on small-molecule microarrays, primary screen, biochemical, small-molecule microarray, 635 nm fluorescence scan (AID 1106); details: DKK1 binding, higher = more signal;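 also: score merges emission near 667 nm with signal to noise over three replicate slides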
# Chain of Dickkopf-related protein 1 (Homo sapiens) (O94907 whole entry, looked up): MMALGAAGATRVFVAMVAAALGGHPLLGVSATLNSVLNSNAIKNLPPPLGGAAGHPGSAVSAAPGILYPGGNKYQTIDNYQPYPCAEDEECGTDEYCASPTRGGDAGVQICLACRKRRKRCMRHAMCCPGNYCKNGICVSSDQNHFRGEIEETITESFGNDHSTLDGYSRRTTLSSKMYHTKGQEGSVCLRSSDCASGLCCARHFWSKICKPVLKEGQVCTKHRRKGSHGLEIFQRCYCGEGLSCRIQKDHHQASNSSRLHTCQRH
# [10] = system: Inhibin beta A chain (activin A); assay: INHBA (activin A) binders on microarrays, primary screen, biochemical, small-molecule microarray, 635 nm fluorescence scan (AID 1107); details: small-molecule microarray binding, higher = more signal;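 also: mouse activin A protein probed at 4.33 µg/mL on printed slides; score merges bound-protein fluorescence near 667 nm with spot signal-to-noise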
# [11] = system: Human papillomavirus type 1a protein E7 (residues 44-93); assay: HPV1a E7 fragment binders on microarrays, primary screen, biochemical, small-molecule microarray, residues 44-93, 635 nm fluorescence (AID 1108); details: small-molecule microarray binding, fluorescence 635 nm; higher = more signal;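 also: E7 fragment applied at 1 µg/mL in TBST for 1 h at 4 C; score combines spot fluorescence with its signal to noise ratio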
# [12] = modulators of HCV replicon luciferase signal, primary screen, HCV replication inhibitor project, Huh7 cells, luciferase reporter (AID 1109); details: 48 h, higher = more signal;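 also: huh7 hepatoma cells harbouring a luciferase neomycin HCV replicon reporter; luciferase luminescence as measure of HCV replicon replication; test concentration not given here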
# [13] = molecular target: Left-right determination factor 2 (Homo sapiens) (UniProt O00292); assay: LEFTY2 binders on small-molecule microarrays, primary screen, biochemical, small-molecule microarray, 635 nm fluorescence scan (AID 1110); details: LEFTY2 binding, higher = more signal
# Chain of Left-right determination factor 2 (Homo sapiens) (O00292 whole entry, looked up): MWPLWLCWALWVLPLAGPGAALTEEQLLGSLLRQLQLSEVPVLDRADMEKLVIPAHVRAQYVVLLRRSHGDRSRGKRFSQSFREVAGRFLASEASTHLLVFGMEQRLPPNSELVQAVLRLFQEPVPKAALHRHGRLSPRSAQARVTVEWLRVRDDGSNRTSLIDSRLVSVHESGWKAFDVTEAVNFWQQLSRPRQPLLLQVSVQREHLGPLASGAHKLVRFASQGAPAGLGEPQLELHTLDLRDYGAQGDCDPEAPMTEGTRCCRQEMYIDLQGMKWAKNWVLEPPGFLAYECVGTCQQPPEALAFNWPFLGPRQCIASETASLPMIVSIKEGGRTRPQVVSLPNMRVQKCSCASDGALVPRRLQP
# [14] = molecular target: Calmodulin-1 (Homo sapiens) (UniProt P0DP23); assay: CALM1 binders on microarrays, EGTA buffer, profiling panel, biochemical, small-molecule microarray, Cy5-labelled CALM1 (AID 1111); details: Cy5-CALM1 binding fluorescence, higher = more signal;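 also: labelled calmodulin applied in Tris saline Tween buffer holding calcium plus EGTA and DTT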
# [15] = molecular target: Calmodulin-1 (Homo sapiens) (UniProt P0DP23); assay: calcium-bound CALM1 binders on microarrays, profiling panel, artefact control for SMM control-protein annotation, biochemical, small-molecule microarray, Cy5-labelled CALM1, plus calcium (AID 1112); details: Cy5-CALM1 binding fluorescence, higher = more signal;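 also: score merges spot fluorescence with signal to noise from triplicate slides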
# [16] = small-molecule microarray binders of probe aWnt5a, primary screen, biochemical, biotinylated probe, 635/667 nm fluorescence (AID 1113); details: higher = more signal;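 also: score merges 667 nm fluorescence intensity with signal-to-noise per printed feature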
# [17] = small-molecule microarray binders of probe aShh, primary screen, biochemical, biotinylated probe, 635/667 nm fluorescence (AID 1114); details: higher = more signal;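 also: probe is biotin-labelled aShh protein from a stem cell growth factor screen; measures binding of labelled protein to compounds printed on the slide; score merges feature fluorescence at 667 nm with signal-to-noise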
# [18] = small-molecule microarray binders of probe aNog, primary screen, biochemical, biotinylated probe, 635/667 nm fluorescence (AID 1115); details: higher = more signal;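 also: probe is biotinylated aNog protein used at 0.15 µg/mL for 1 h at 4 C; z-score combines 667 nm fluorescence of each spot with its signal to noise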
# [19] = molecular target: Torsin-1A-interacting protein 1 (Homo sapiens) (UniProt Q5JTV8); assay: LAP1 binders from COS7 cell lysate, primary screen, small-molecule microarray, 635/667 nm fluorescence (AID 1116); details: COS7-hLAP1 lysate binding, 635 nm fluorescence, higher = more signal
# Chain of Torsin-1A-interacting protein 1 (Homo sapiens) (Q5JTV8 whole entry, looked up): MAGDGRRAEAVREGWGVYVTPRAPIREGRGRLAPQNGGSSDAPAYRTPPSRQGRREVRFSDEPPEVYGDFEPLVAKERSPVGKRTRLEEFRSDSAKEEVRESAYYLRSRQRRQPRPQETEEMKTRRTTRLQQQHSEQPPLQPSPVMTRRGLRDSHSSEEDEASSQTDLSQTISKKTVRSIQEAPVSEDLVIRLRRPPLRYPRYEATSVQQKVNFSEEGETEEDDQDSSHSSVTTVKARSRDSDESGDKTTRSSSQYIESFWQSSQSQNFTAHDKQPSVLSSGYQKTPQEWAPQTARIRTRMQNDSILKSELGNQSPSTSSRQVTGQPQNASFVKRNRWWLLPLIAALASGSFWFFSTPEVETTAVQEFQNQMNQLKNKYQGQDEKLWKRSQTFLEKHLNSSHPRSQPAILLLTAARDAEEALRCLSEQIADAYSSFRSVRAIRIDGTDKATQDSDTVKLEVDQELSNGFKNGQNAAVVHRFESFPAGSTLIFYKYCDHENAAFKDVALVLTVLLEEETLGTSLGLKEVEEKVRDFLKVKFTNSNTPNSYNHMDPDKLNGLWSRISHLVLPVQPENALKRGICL
# [20] = molecular target: Alpha-bungarotoxin (Bungarus multicinctus) (UniProt P60615); assay: alpha-bungarotoxin binders on microarray, profiling panel, artefact control for SMM control protein annotation, biochemical, small-molecule microarray, Alexa647 label, 635/667 nm fluorescence (AID 1117); details: alpha-BTX-A647 binding fluorescence, higher = more signal
# Chain of Alpha-bungarotoxin (Bungarus multicinctus) (P60615 whole entry, looked up): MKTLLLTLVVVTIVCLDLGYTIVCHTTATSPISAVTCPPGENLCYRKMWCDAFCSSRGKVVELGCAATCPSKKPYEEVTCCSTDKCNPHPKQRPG
SMILES,composite z-score [1],composite z-score [2],composite z-score [3],z-score [4],composite z-score [5],composite z-score [6],composite z-score [7],composite z-score [8],composite z-score [9],composite z-score [10],composite z-score [11],z-score [12],composite z-score [13],composite z-score [14],composite z-score [15],composite z-score [16],composite z-score [17],composite z-score [18],composite z-score [19],composite z-score [20]
CO[C@H]1O[C@H](CO)[C@@H](OC(=O)Nc2ccc(Oc3ccccc3)cc2)[C@H](OC(=O)Nc2ccc3c(c2)OCO3)[C@@H]1OC(=O)Nc1ccc2c(c1)OCO2,1.38,0.337,0.478,-0.762 (inactive),1.17,1.33,0.54,1.39,0.46,0.707,0.794,0.166,0.627,1.15,-0.23,0.0374,0.246,0.565,1.37,1.26
CC(C)CN1C(=O)[C@@]2(c3ccc([N+](=O)[O-])cc3)CC(=O)N(C3CCCCC3)[C@@H]2c2ccc(CO)cc21,0.103,-0.0495,0.867,0.256 (inactive),-0.935,-1.27,-1.31,-1.21,-1.38,0.294,-1.25,-0.707,-1.69,-0.311,-0.0449,-0.208,-0.33,-0.181,-0.803,0.547
NC(=O)[C@@H]1[C@H]2C(=O)O[C@H](c3ccccc3)[C@H](c3ccccc3)N2[C@H](c2ccc(O)cc2)[C@@]12C(=O)Nc1ccc(C#CC3=CCCCC3)cc12,0.735,-0.0562,-0.42,-2.28 (inactive),0.676,0.439,-0.122,0.31,-0.333,0.763,1.42,-3.23,-0.585,0.573,0.199,0.065,1.78,1.01,0.453,0.334
OB1C=CCC(CCc2ccccc2)O1 (stereo not given),1.57,-0.246,0.0796,-0.817 (inactive),-0.184,-0.428,0.0835,-0.544,-0.191,1.67,-1.86,1.1,-0.32,-0.961,-0.455,-0.263,-0.117,-0.39,0.363,-0.725
O=C1C2C=CC(C(O)c3cc(C(F)(F)F)cc(C(F)(F)F)c3)N(Nc3ccccc3)C2C(=O)N1c1ccccc1 (stereo not given),1.24,0.723,0.433,-2.9 (inactive),-0.239,0.22,-0.303,-0.154,-0.667,1.01,1.44,-0.761,-0.457,0.925,0.388,-0.0425,-0.358,0.341,1.07,0.63
O=C1OCCC=C[C@H]2OC34C=CCN(Cn5nnc6ccccc65)C(=O)[C@H]3N(CCO)C(=O)[C@@H]4C12 (stereo not given in full),1.34,0.362,0.254,-0.456 (inactive),-1.55,-1.6,-1.77,-1.04,-1.64,-0.539,-1.59,-0.772,-2.07,-0.4,0.262,-0.252,-0.262,0.328,-0.618,1.1
COCC(=C=CC[C@H](O)c1ccccc1OCCO)CCO,1.52,0.0439,-0.423,0.338 (inactive),0.919,0.485,-0.865,0.612,0.274,0.564,0.0008,-0.266,-0.378,-0.0866,-0.037,-0.096,0.0723,0.509,1.34,0.804
COc1ccc(CCNC(=O)[C@@]2(c3ccc([N+](=O)[O-])cc3)CC(=O)N(CC34CC5CC(CC(C5)C3)C4)[C@@H]2c2ccc(CO)cc2I)cc1,1.01,-0.153,-0.263,-0.287 (inactive),1.15,1.04,0.233,0.861,0.424,-0.444,1.38,-3.41,0.261,0.408,-0.266,-0.0643,-0.312,0.769,0.757,0.962
[N-]=[N+]=NCc1ccccc1[C@@H]1OC(c2ccc(OCCCO)cc2)=N[C@]1(CCS(=O)(=O)c1ccccc1)C(=O)N1CCOCC1,1.46,1.27,1.31,-1.56 (inactive),1.04,1.12,0.117,1.07,-0.242,0.933,1.41,-1.82,-0.141,1.72,0.443,0.0357,0.0381,0.113,2,2.04
C#CCNCc1ccccc1,-0.375,-0.192,-0.288,0.258 (inactive),0.2,0.539,0.397,0.349,0.183,0.209,0.297,0.141,0.689,-0.389,-0.163,-0.213,-0.291,-0.213,0.195,0.34
O=C(CS)NCCCCCNC(=O)[C@@H]1C[C@@H]2C(=O)NCC(=O)N2[C@@H]1c1cccc(OCCO)c1,1.17,0.0565,0.21,-1.82 (inactive),0.18,0.0776,0.752,0.0486,0.543,0.501,0.275,-0.125,0.387,0.129,-0.193,-0.16,-0.197,-0.137,0.635,-0.315
O=C1C2C=CC(C(O)C=Cc3ccc([N+](=O)[O-])cc3)N(n3cnnc3)C2C(=O)N1Cc1ccccc1 (stereo not given),1.53,0.341,0.832,0.243 (inactive),0.466,0.587,-0.0912,0.906,0.377,1.17,1.34,-0.93,-0.368,0.596,-0.143,0.0633,-0.0035,0.977,0.832,1.39
COc1ccc([Si](C)(C)[C@H]2[C@H](CC(=O)N3CCC[C@H]3CO)O[C@@]3(C(=O)N(Cc4cccc(N5CCOC5=O)c4)c4ccccc43)[C@@H]2C)cc1,0.927,-0.195,-0.425,-0.298 (inactive),0.578,0.712,0.909,1.3,0.437,1.11,1.23,-2.44,1.05,-0.133,-0.834,-0.124,-0.0553,0.0258,0.368,1.58
O=C1OCC=C[C@H]2OC34C=CCN(CCN5CCOCC5)C(=O)[C@H]3N(CCO)C(=O)[C@@H]4[C@@H]12 (stereo not given in full),1.47,-0.0283,-0.224,0.308 (inactive),-0.787,0.0559,-0.14,0.241,-0.0563,0.0758,0.259,0.289,-0.0919,-0.571,-0.932,-0.223,-0.321,-0.384,0.0486,-0.283

# Reference: PubChem BioAssay
